Compound activity deposited in PubChem BioAssay by The Scripps Research Institute Molecular Screening Center.
Ba/F3 V617F tox: lowers viability of Ba/F3 cells expressing EpoR and JAK2V617F; ATP luminescence; inhibition, % at 5.6 µM; 1.1% of 220,000 active; AID 1446;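 active = inhibition above the campaign mean plus 3 SD over all tested compounds, cut at about 24% in these data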;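 also: cytokine-independent growth of Ba/F3 cells driven by EpoR plus mutant JAK2; 0% = DMSO-treated cells and 100% = JAK inhibitor I control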
FID counter: counter-screen for HCV NS3 helicase inhibitors: DNA intercalator displacement | DNA fluorescent intercalator displacement, fluorescence | inhibition, % at 7.9 µM | 0.17% of 290,000 active; in the data active = inhibition above about 37%;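 also: 0% = vehicle and 100% = reference compound; higher means more ethidium bromide displaced from hairpin DNA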
BaF3 parental: reduces parental Ba/F3 cell viability, JAK2V617F counter-screen. CellTiter-Glo ATP luminescence. inhibition, % at 5.6 µM. 1.1% of 220,000 active. AID 1486;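 active = inhibition above a per-campaign cutoff, the mean inhibition of all tested compounds plus 3 SD, cut at about 27% in these data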;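 also: 0% = DMSO wells and 100% = JAK Inhibitor I control wells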
GPR7 antagonist: antagonists of human GPR7 (neuropeptides B/W receptor 1) | P48145 | GPR7-expressing cells, fluorescence antagonist assay | inhibition, % at 4.4 µM | 1.1% of 290,000 active | AID 1861; in the data active = inhibition above about 16%, passing the limit was not always enough;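 also: cells stimulated with the agonist NPW; 0% = agonist with vehicle and 100% = vehicle without agonist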
Target sequence (P48145 whole entry, looked up): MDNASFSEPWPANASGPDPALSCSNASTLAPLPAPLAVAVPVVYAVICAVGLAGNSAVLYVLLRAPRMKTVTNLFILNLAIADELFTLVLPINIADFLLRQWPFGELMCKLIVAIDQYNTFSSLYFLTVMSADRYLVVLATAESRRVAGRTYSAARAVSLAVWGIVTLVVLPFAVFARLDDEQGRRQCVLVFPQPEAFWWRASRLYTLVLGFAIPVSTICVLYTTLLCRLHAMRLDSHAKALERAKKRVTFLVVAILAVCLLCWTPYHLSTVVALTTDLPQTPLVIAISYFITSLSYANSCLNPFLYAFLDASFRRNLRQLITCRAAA
KLF5 inhibitor: kruppel-like factor 5 inhibition; DLD-1 KLF5 promoter-luciferase reporter, luminescence; inhibition, % at 5 µM; 0.23% of 290,000 active; AID 1700;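 active = inhibition above a per-plate limit of that plate's mean compound inhibition plus 3 SD, cut at about 60% in these data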;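 also: 0% = DMSO wells and 100% = LY294002 at 200 µM; higher means less KLF5 promoter-driven luciferase light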
IEC-6 tox: kills IEC-6 intestinal cells in KLF5 counter-screen; IEC-6 cytotoxicity, luminescence viability; inhibition, % at 5 µM; 0.78% of 290,000 active; AID 1825; in the data active = inhibition above about 22%;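 also: 0% = plate median of test compound wells and 100% = cytotoxic reference compound wells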
* marks the source's active call; other numbers are inactive results. Hits are enriched below; roughly 2.6% of the tested compounds scored in any of these assays.

Screening Cc1sc2ncnc(NCC3COc4ccccc4O3)c2c1C (configuration not stated) returned Ba/F3 V617F tox 53*, FID counter -21, BaF3 parental 73*, GPR7 antagonist 15, KLF5 inhibitor -6 and IEC-6 tox 9.
Screening c1ccc(C[n+]2cccc(-c3ccccc3)c2)cc1 returned Ba/F3 V617F tox 65*, FID counter 3, BaF3 parental 64*, GPR7 antagonist -11, KLF5 inhibitor -6 and IEC-6 tox -5.
`Cc1ccc2c(c1)C(=O)C(=O)N2CCOc1ccccc1` gave Ba/F3 V617F tox 92*, FID counter 3, BaF3 parental 87*, GPR7 antagonist 33*, KLF5 inhibitor -38 and IEC-6 tox 91*.
CSc1ccc(CN2CCC(CO)(Cc3ccc(Cl)cc3)CC2)cc1 was read as Ba/F3 V617F tox 6, FID counter 17, BaF3 parental 6, GPR7 antagonist 30*, KLF5 inhibitor -32 and IEC-6 tox 1.
`C/C(=N/NC(=O)c1nnn(-c2nonc2N)c1COc1ccccc1)c1ccccc1` gave FID counter -6, GPR7 antagonist 3, KLF5 inhibitor -43 and IEC-6 tox 1.
`C=CCSc1nc2sc3c(c2c(=O)n1CC)CCC3` gave FID counter -18, GPR7 antagonist -18, KLF5 inhibitor -14 and IEC-6 tox 0.
`Cc1c(Cl)cccc1NC(=O)Cc1cccs1` gave FID counter 0, GPR7 antagonist 13, KLF5 inhibitor -33 and IEC-6 tox -2.
`Cc1ccc2nc(N=C(N)N)nc(C)c2c1` gave Ba/F3 V617F tox 50*, FID counter 8, BaF3 parental 42*, GPR7 antagonist -12, KLF5 inhibitor -19 and IEC-6 tox 4.
Screening CCSc1nnc(NC(=O)c2ccccn2)s1 returned Ba/F3 V617F tox -3, FID counter -10, BaF3 parental 8, GPR7 antagonist 7, KLF5 inhibitor -155 and IEC-6 tox 47*.
For O=C(Cn1nc(CNc2ccc(Br)cc2)[n+]2c1CCCCC2)c1ccc([N+](=O)[O-])cc1 the results were Ba/F3 V617F tox 1, FID counter 29, BaF3 parental 3, GPR7 antagonist -9, KLF5 inhibitor 4 and IEC-6 tox 3.
Cc1ccc(S(=O)(=O)N(C)c2ccc(C(=O)N3CCOCC3)cc2)cc1 was read as FID counter -15, GPR7 antagonist -7, KLF5 inhibitor -4 and IEC-6 tox 0.
`Cc1csc2ncnc(NCCc3ccccn3)c12` gave Ba/F3 V617F tox 37*, FID counter -2, BaF3 parental 77*, GPR7 antagonist -5, KLF5 inhibitor -27 and IEC-6 tox -2.
CC(C)CN(c1ccccc1)S(=O)(=O)c1nnc(NC(=O)c2ccco2)s1 was read as FID counter -43, GPR7 antagonist -22, KLF5 inhibitor -7 and IEC-6 tox -4.
CCC(=O)OC1=C2C(=Nc3c(c(=O)n(C)c(=O)n3C)C2c2ccccc2)c2ccccc21 (configuration not stated) was read as Ba/F3 V617F tox -2, FID counter -7, BaF3 parental 1, GPR7 antagonist -11, KLF5 inhibitor -17 and IEC-6 tox -7.
CCCOCCOC(=O)c1[nH]c2c(c1C)C(=O)CC(c1cc(OC)ccc1OC)C2 (configuration not stated) was read as Ba/F3 V617F tox 2, FID counter -7, BaF3 parental 2, GPR7 antagonist 20*, KLF5 inhibitor 14 and IEC-6 tox 1.
For COc1ccc(/C=N\N=C2/SC(CC(=O)O)C(=O)N2c2ccc(O)cc2)cc1OC (configuration not stated) the results were Ba/F3 V617F tox -2, FID counter -36, BaF3 parental 4, GPR7 antagonist -7, KLF5 inhibitor -16 and IEC-6 tox -10.
For CC(=O)N1CCCN(Cc2cn(-c3ccc(C)cc3)nc2-c2cccc(C)c2)CC1 the results were Ba/F3 V617F tox 0, FID counter -2, BaF3 parental 41*, GPR7 antagonist -3, KLF5 inhibitor -22 and IEC-6 tox 2.
For CC(=O)Nc1ccc(N2C(C(C)=O)=NN(c3ccccc3)C2c2cccs2)cc1 (configuration not stated) the results were Ba/F3 V617F tox -1, FID counter -4, BaF3 parental 8, GPR7 antagonist -9, KLF5 inhibitor -46 and IEC-6 tox -1.
Screening COc1ccc(C(=O)/C=C2\Sc3ccccc3N2C)cc1 returned Ba/F3 V617F tox 2, FID counter -11, BaF3 parental 4, GPR7 antagonist 4, KLF5 inhibitor -142 and IEC-6 tox -2.
Screening CC(C)CC(C(=O)N1CCc2ccccc2C1)N1C(=O)c2ccccc2C1=O (configuration not stated) returned Ba/F3 V617F tox 2, FID counter -35, BaF3 parental 6, GPR7 antagonist 20*, KLF5 inhibitor 25 and IEC-6 tox 6.
CCNC(=S)N(Cc1cc2cccc(C)c2[nH]c1=O)C1CCCC1 was read as Ba/F3 V617F tox 0, FID counter -22, BaF3 parental 1, GPR7 antagonist 0, KLF5 inhibitor -19 and IEC-6 tox -10.
`Cc1ccc(C2=NN=C(NC(=O)C(F)(F)F)SC2)cc1` gave Ba/F3 V617F tox 4, FID counter -2, BaF3 parental 8, GPR7 antagonist -10, KLF5 inhibitor -2 and IEC-6 tox 1.
Screening O=C(OCN1C(=O)c2ccccc2C1=O)c1cccs1 returned Ba/F3 V617F tox 2, FID counter 2, BaF3 parental 94*, GPR7 antagonist 21, KLF5 inhibitor 11 and IEC-6 tox -2.
Screening Oc1c(-c2cc(-c3ccco3)[nH]n2)ccc2ccccc12 returned Ba/F3 V617F tox 5, FID counter 0, BaF3 parental 8, GPR7 antagonist -18, KLF5 inhibitor -184 and IEC-6 tox -5.
C/C(N)=C(/C#N)C(=O)COC(=O)CNS(=O)(=O)c1ccc2ccccc2c1 was read as Ba/F3 V617F tox 51*, FID counter -10, BaF3 parental 60*, GPR7 antagonist 5, KLF5 inhibitor -4 and IEC-6 tox 5.
`C[N+]1(CC(=O)NNc2c3ccccc3nc3ccccc23)CCOCC1` gave Ba/F3 V617F tox 17, FID counter 43*, BaF3 parental 29*, GPR7 antagonist -12, KLF5 inhibitor 9 and IEC-6 tox 1.
`COc1cccc(N(C(=O)c2snc(C(N)=O)c2N)C(C(=O)NCC2CCCO2)c2cccs2)c1` (configuration not stated) gave FID counter -32, GPR7 antagonist 3, KLF5 inhibitor 2 and IEC-6 tox -2.
